This is an account of results in article PMC7862700, “An all-to-all approach to the identification of sequence-specific readers for epigenetic DNA modifications on cytosine”.

Common to all, as to experiment: DAPPL (digital affinity profiling via proximity ligation, sequencing); 10 mM Tris-HCl pH 7.5, 50 mM NaCl, 1 mM DTT, 4% glycerol, room temperature, 30 min; GST-TFs on glutathione beads, 16-mer random dsDNA library, 0.1% formaldehyde crosslink after washing; high values mean tight binding
The target of one assay is T1, FEV (Homo sapiens, UniProt Q99581 1-238).
T1 sequence: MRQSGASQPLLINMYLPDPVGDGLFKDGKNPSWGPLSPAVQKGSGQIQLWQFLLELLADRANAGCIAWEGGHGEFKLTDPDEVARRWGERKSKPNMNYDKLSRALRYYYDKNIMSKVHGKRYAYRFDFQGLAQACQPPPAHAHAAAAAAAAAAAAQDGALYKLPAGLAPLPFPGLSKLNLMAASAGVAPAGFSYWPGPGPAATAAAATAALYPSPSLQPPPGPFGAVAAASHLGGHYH
The settings on record: protein: recombinant; tags: N-terminal GST; dsDNA, one strand shown. The method, boiled down: (§1)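 In yeast, human transcription factors were expressed with a GST fusion, then pulled down on glutathione beads and given DNA barcodes. Pooled with a tag-only sample, they were exposed to 200 nmole of a 16-mer random double-stranded DNA library (Tris/NaCl/DTT/glycerol buffer, room temperature, 30 min), washed, crosslinked with 0.1% formaldehyde, proximity-ligated using BsaI/T4 ligase for 1 h at 37 °C, PCR-amplified and read on an Illumina NextSeq500. Each hexamer's frequency of reads for a factor, divided by the matching frequency for the tag-only sample, gives the binding signal.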

Another assay deals with ETV5 (Homo sapiens, UniProt P41161 1-510). The settings on record: protein: recombinant; tags: N-terminal GST; dsDNA, one strand shown. A digest of the protocol:
as §1

In the next assay the target is HSF1 (Homo sapiens, UniProt Q00613 1-529). The settings on record: protein: recombinant; tags: N-terminal GST; chain copies: 3; dsDNA, one strand shown. A digest of the protocol:
as §1

A further assay addresses T2, SPIC (Homo sapiens, UniProt Q8N5J4 1-248).
T2 sequence: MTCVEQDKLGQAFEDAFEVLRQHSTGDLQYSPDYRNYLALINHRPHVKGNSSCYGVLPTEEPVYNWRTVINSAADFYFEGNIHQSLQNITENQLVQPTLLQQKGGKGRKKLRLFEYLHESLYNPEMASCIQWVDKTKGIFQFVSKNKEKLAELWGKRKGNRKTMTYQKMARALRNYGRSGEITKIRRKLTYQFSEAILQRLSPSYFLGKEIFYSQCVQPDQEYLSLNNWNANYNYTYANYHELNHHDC
The settings on record: protein: recombinant; tags: N-terminal GST; dsDNA, one strand shown. The method, boiled down:
as §1

Another assay has as its target ELF4 (Homo sapiens, UniProt Q99607 1-663). To be noted: protein: recombinant; tags: N-terminal GST; dsDNA, one strand shown. The method, boiled down:
as §1

The next assay has as its target T3, ELK4 (Homo sapiens, UniProt P28324-2 1-405).
T3 sequence: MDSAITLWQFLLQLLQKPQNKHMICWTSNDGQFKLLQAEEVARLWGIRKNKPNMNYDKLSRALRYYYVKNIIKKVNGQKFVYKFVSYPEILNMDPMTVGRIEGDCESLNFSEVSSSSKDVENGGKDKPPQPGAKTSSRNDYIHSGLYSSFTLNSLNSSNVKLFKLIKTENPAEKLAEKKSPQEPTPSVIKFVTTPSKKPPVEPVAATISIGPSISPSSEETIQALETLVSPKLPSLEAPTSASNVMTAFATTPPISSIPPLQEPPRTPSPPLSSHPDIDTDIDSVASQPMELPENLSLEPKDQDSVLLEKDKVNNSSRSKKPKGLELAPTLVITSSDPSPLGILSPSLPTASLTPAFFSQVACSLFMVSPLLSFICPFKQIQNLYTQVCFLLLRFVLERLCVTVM
To be noted: protein: recombinant; tags: N-terminal GST; dsDNA, one strand shown. A digest of the protocol: as §1

The target of the next assay is T4, ETV2 (Homo sapiens, UniProt O00321 1-342).
T4 sequence: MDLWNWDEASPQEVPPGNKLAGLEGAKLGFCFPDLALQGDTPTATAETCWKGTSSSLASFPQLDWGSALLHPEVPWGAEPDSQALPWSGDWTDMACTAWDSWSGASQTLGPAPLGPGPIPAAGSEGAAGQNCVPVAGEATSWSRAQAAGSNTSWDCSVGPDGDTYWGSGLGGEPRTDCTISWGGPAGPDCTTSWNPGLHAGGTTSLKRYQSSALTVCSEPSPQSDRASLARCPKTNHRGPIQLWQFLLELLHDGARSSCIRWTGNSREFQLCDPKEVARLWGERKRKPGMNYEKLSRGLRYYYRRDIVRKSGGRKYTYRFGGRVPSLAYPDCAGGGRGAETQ
To be noted: protein: recombinant; tags: N-terminal GST; dsDNA, one strand shown. The method, boiled down:
as §1

The target of the next assay is T5, ELF3 (Homo sapiens, UniProt P78545 1-371).
T5 sequence: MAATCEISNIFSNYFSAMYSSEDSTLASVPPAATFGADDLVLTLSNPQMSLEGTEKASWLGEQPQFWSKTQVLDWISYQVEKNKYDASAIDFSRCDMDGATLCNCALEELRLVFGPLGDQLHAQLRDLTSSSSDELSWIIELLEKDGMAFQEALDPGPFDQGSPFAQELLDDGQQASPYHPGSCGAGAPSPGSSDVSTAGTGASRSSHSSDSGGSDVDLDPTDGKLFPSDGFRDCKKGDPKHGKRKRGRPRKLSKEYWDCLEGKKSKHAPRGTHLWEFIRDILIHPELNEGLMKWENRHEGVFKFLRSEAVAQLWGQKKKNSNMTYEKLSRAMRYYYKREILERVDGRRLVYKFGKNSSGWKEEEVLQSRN
To be noted: protein: recombinant; tags: N-terminal GST; dsDNA, one strand shown. A digest of the protocol: as §1

A further assay addresses CRX (Homo sapiens, UniProt O43186 1-299). To be noted: protein: recombinant; tags: N-terminal GST; dsDNA, one strand shown. A digest of the protocol:
as §1

Another assay addresses ETV1 (Homo sapiens, UniProt P50549 1-477). The settings on record: protein: recombinant; tags: N-terminal GST; dsDNA, one strand shown. The method, boiled down:
as §1

A further assay addresses T6, ERF (Homo sapiens, UniProt P50548 1-548).
T6 sequence: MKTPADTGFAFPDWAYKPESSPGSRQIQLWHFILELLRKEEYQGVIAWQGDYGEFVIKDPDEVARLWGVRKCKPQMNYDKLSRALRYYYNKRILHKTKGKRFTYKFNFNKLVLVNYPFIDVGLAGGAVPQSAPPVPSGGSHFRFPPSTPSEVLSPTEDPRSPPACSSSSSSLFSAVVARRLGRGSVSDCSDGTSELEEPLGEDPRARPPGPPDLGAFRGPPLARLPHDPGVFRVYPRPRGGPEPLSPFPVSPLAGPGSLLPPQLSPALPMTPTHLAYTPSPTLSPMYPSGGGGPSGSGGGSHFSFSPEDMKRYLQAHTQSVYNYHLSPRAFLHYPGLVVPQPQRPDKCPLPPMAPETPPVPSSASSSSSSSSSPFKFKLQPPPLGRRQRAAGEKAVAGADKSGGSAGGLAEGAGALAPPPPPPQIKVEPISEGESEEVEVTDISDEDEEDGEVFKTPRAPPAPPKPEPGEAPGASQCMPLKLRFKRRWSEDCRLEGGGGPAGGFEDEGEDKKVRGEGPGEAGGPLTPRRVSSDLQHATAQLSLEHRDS
To be noted: protein: recombinant; tags: N-terminal GST; dsDNA, one strand shown. The method, boiled down: as §1

For another assay, the target named is T7, ETV3L (Homo sapiens, UniProt Q6ZN32 1-361).
T7 sequence: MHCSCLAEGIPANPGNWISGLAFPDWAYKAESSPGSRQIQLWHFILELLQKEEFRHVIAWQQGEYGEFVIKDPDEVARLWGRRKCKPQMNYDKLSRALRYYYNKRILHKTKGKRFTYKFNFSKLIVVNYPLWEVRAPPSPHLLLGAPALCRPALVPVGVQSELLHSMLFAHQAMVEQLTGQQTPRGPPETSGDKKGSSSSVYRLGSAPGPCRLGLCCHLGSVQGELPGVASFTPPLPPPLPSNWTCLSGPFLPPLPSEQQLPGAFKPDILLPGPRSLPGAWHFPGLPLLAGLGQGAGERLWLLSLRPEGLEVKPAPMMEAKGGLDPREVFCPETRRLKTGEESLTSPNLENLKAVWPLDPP
To be noted: protein: recombinant; tags: N-terminal GST; dsDNA, one strand shown. A digest of the protocol: as §1

Another assay addresses T8, ETS2 (Homo sapiens, UniProt P15036 1-469).
T8 sequence: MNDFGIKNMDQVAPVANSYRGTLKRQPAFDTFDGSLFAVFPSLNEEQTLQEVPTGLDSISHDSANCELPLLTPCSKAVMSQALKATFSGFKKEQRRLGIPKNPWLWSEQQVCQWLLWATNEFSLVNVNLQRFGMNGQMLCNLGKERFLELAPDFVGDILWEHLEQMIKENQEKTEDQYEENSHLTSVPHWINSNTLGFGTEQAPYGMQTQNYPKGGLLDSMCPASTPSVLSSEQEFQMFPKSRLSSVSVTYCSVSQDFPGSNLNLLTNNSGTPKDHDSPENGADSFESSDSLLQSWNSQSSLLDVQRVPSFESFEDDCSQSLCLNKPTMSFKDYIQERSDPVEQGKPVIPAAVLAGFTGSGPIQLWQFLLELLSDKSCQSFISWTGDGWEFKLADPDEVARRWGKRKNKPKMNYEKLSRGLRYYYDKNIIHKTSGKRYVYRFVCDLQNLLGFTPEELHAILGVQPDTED
To be noted: protein: recombinant; tags: N-terminal GST; dsDNA, one strand shown. The method, boiled down:
as §1

In another assay the target is T9, SPDEF (Homo sapiens, UniProt O95238 1-335).
T9 sequence: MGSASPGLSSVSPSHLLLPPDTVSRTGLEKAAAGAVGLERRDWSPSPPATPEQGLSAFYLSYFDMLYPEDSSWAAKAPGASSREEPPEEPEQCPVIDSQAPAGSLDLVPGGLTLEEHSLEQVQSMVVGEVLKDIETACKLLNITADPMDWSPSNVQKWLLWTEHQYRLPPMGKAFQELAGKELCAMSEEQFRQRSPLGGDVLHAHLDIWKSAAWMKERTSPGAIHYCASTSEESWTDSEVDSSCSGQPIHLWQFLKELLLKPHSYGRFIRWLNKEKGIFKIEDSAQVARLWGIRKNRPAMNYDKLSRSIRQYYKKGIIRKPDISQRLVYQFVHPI
The settings on record: protein: recombinant; tags: N-terminal GST; dsDNA, one strand shown. The method, boiled down: as §1

In a further assay the target is T10, ETV7 (Homo sapiens, UniProt Q9Y603 1-341).
T10 sequence: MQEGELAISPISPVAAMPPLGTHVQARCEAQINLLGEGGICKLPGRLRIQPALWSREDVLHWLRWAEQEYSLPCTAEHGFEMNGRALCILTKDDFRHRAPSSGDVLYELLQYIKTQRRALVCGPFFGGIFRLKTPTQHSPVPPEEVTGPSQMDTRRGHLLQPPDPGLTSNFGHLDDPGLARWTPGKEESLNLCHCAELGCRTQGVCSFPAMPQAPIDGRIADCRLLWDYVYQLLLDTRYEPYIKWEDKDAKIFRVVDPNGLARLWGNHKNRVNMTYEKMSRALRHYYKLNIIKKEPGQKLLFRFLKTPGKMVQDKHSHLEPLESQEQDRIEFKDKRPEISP
The settings on record: protein: recombinant; tags: N-terminal GST; dsDNA, one strand shown. The method, boiled down:
as §1

A further assay has as its target T11, ELF5 (Homo sapiens, UniProt Q9UKW6-2 1-255).
T11 sequence: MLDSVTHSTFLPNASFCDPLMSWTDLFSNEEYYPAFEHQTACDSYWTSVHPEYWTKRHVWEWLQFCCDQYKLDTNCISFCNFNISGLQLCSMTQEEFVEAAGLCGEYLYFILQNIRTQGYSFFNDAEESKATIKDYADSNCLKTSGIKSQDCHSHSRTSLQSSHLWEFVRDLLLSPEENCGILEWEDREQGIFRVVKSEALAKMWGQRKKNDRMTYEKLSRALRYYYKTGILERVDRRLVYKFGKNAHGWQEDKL
The settings on record: protein: recombinant; tags: N-terminal GST; dsDNA, one strand shown. The method, boiled down:
as §1

In another assay the target is T12, ETV3 (Homo sapiens, UniProt P41162-2 1-143).
T12 sequence: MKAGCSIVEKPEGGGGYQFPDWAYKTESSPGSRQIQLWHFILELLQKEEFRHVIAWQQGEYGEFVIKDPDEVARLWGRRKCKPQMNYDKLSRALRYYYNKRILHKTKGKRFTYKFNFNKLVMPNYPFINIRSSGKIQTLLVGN
To be noted: protein: recombinant; tags: N-terminal GST; dsDNA, one strand shown. The method, boiled down: as §1

A further assay has as its target ETV6 (Homo sapiens, UniProt P41212 1-452). The settings on record: protein: recombinant; tags: N-terminal GST; dsDNA, one strand shown. The method, boiled down:
as §1

Sequence of ELF4 (Q99607 whole entry): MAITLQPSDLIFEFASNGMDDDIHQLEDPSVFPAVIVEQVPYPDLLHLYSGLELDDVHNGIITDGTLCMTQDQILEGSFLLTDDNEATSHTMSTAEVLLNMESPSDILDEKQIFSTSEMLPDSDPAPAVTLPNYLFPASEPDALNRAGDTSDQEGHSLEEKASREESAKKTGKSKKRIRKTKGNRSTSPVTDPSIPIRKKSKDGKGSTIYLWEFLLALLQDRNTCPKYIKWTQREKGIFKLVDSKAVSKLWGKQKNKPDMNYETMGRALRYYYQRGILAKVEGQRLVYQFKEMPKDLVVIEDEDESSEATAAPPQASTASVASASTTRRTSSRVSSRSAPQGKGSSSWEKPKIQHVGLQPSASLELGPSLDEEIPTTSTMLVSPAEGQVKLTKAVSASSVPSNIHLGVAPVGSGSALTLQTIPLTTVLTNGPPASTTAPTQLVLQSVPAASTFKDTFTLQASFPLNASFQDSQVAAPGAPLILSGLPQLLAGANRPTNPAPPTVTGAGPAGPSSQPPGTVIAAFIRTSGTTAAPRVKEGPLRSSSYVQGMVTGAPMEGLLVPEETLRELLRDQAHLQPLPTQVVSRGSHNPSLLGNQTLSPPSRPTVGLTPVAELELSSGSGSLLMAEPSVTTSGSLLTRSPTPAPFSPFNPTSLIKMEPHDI
Sequence of CRX (O43186 whole entry): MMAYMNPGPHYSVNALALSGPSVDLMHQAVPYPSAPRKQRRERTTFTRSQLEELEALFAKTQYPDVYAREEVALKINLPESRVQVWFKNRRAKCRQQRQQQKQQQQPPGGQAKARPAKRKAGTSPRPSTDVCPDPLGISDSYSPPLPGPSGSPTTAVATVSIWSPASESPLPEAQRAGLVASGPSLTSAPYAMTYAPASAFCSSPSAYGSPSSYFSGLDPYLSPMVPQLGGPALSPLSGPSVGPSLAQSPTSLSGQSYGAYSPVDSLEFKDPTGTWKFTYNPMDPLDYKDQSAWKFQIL
Sequence of ETV1 (P50549 whole entry): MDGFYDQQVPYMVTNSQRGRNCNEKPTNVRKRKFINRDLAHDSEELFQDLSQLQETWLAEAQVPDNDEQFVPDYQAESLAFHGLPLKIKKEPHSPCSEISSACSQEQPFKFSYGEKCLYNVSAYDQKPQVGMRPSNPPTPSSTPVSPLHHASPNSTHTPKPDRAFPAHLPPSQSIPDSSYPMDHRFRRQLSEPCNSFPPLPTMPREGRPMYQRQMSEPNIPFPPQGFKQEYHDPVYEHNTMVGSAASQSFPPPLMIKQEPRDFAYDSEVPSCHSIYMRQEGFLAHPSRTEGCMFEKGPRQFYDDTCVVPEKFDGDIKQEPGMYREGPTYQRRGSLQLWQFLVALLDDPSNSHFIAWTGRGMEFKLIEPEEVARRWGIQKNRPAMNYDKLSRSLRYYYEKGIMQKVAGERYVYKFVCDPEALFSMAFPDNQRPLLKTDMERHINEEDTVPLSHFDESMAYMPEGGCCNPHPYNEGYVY
Sequence of ETV5 (P41161 whole entry): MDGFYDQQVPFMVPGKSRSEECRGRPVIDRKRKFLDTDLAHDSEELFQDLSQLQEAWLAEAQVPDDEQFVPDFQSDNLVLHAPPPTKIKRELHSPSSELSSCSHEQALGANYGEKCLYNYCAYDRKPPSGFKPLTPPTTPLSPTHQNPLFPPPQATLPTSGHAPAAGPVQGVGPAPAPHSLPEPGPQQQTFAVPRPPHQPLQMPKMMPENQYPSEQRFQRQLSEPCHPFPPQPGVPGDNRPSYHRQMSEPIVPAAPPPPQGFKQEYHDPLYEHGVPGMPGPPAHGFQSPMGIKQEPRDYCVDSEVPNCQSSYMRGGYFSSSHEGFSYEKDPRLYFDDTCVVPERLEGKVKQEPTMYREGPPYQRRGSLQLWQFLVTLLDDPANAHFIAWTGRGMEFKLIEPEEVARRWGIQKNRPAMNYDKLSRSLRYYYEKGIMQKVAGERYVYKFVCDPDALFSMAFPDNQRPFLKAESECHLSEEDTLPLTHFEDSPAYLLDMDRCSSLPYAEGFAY
Sequence of ETV6 (P41212 whole entry): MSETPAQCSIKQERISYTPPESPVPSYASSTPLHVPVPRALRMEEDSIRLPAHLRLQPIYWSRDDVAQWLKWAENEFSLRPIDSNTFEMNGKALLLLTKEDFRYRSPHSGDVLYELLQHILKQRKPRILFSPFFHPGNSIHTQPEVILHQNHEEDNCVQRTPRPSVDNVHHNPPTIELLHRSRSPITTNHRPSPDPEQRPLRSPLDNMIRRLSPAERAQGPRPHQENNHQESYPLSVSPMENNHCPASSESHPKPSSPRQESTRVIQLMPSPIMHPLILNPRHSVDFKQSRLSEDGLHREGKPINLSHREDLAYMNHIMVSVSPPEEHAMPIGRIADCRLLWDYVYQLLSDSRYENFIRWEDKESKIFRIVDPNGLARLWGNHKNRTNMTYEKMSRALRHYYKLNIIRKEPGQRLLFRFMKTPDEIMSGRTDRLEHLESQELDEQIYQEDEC
Sequence of HSF1 (Q00613 whole entry): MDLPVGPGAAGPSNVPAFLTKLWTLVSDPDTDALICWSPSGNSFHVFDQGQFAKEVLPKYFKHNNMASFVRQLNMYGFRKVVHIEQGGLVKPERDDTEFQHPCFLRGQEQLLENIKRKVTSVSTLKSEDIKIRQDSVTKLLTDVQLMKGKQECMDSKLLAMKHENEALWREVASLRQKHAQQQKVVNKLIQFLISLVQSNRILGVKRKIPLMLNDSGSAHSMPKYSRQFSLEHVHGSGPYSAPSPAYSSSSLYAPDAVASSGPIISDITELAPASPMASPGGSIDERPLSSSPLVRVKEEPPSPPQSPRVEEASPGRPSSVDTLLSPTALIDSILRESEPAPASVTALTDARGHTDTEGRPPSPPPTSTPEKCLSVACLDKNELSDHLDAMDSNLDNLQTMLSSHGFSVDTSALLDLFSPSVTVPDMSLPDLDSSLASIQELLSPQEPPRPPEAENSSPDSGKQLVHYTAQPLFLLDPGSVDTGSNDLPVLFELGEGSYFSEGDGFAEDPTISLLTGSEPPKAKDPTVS

Take AATCCC: the binding signal is 1.41 fold enrichment (6-mer frequency, TF over GST control) with FEV; 1.3 fold enrichment (6-mer frequency, TF over GST control) in the assay with ETV5; 2.47 fold enrichment (6-mer frequency, TF over GST control) with HSF1; 1.2 fold enrichment (6-mer frequency, TF over GST control) with SPIC; 1.33 fold enrichment (6-mer frequency, TF over GST control) with ELF4; 1.28 fold enrichment (6-mer frequency, TF over GST control) with ELK4. Besides, the binding signal was 1.37 fold enrichment (6-mer frequency, TF over GST control) with ETV2; 1.35 fold enrichment (6-mer frequency, TF over GST control) in the assay with ELF3; 3.65 fold enrichment (6-mer frequency, TF over GST control) in the assay with CRX; 1.42 fold enrichment (6-mer frequency, TF over GST control) with ETV1; 1.44 fold enrichment (6-mer frequency, TF over GST control) with ERF; 1.29 fold enrichment (6-mer frequency, TF over GST control) with ETV3L. The binding signal was 1.25 fold enrichment (6-mer frequency, TF over GST control) in the assay with ETS2; 1.36 fold enrichment (6-mer frequency, TF over GST control) in the assay with SPDEF; 1.23 fold enrichment (6-mer frequency, TF over GST control) with ETV7; 1.4 fold enrichment (6-mer frequency, TF over GST control) with ELF5; 1.26 fold enrichment (6-mer frequency, TF over GST control) with ETV3; 1.42 fold enrichment (6-mer frequency, TF over GST control) with ETV6.
